# Most compounds without a hit are left out; they make up all but 2.2% or so of the library.
# Mito fusion act = mitochondrial division inhibition or fusion activation. Potency, µM (series often up to 46.1 µM), inactives show at the highest dose growth rescue (activation), most hits filed as activators. S. cerevisiae fusion-defective mutant growth rescue, CellTiterGlo 48 h. 320,000 compounds, 0.23% hits; also: % of control where 0% means no effect; nearly all actives have a fitted effect of over 45% in size
#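 Compounds are tested for their ability to restore growth of mitochondrial fusion-defective yeast strains at non-permissive 37C in YPEG medium over 48 hours. Viability is quantified by luciferase luminescence.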
# TDP-43 yeast inh = TDP-43 toxicity inhibition in yeast; AID 652104; TDP-43 expressing yeast growth rescue, BacTiter-Glo, 24 h; 410,000 compounds, 1.8% hits; Potency, µM (highest dose often 46.1 µM), for the others: top-dose growth rescue (activation), actives largely listed as activators; also: % of control where 0% means no effect; nearly all actives have a fitted effect of over 50% in size
#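 Cell-based yeast growth screen: TDP-43 expression induced in galactose, inoculum OD600=0.02 after raffinose pregrowth to mid-log. Read-out BacTiter-Glo luminescence at 24 hr, 30 deg C; inhibition of toxicity seen as signal increase.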
# Abeta rescue = restores growth of yeast expressing A-beta42 peptide | yeast expressing A-beta42, growth rescue, OD600, 48 h; response scale: 0% DMSO, 100% iron-clioquinol control | Potency, µM (top dose mostly 46.1 µM), usual class: activators | 410,000 compounds, 0.063% hits; also: nearly all actives have a fitted effect of over 55% in size
#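 Yeast growth medium received pinned compounds, then yeast cells expressing toxic A-beta were added; plates incubated at 30 C for 48 hr. Growth read as absorbance at 600 nm, normalized to DMSO and equimolar FeCl3 plus clioquinol controls.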
# FUS suppressor = FUS proteinopathy suppression in yeast; S. cerevisiae FUS-expressing, growth rescue, OD600, 24 h; Potency, µM (highest dose often 76.6 µM), actives largely listed as activators; 390,000 compounds, 0.24% hits; AID 1347120;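 also: plate controls were DMSO vehicle for no effect and reference control for full effect; nearly all actives have a fitted effect of over 55% in size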
#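 S. cerevisiae expressing FUS from galactose induction served as the toxicity model. Growth after 24hr at 30C, read as absorbance at 600 nm, indicates suppression of toxicity; compounds dosed at several concentrations.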
# aSyn yeast inh = rescues yeast growth from alpha-synuclein toxicity; Potency, µM (series often up to 46.1 µM), inactives show at the highest dose growth rescue (activation), usual class: activators; Yeast expressing alpha-synuclein, growth rescue, BacTiter-Glo, 24 h; 370,000 compounds, 0.14% hits; also: % of control where 0% means no effect; nearly all actives have a fitted effect of over 65% in size
#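 Rescue of yeast growth: cells expressing toxic alpha-synuclein, induced in galactose at OD600 0.02, incubated with compound 24 h at 30 C. ATP luminescence quantified growth; inhibitors of toxicity appear as activators.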
# Starred values were filed as active, the others as inactive; i = inactive; u = inconclusive; x = no result given; [ ] = remark or other dose. Calls follow the shape of the dose curve; as a rule, active = well fitted curve in the direction sought with a large enough effect; inconclusive = small, poorly fitted or top-dose-only effect, or another doubt; inactive = no such curve, though single readings can be large; an effect the other way counts as inactive or inconclusive. Potency is read from the fitted curve at half-maximal effect.
SMILES,Mito fusion act,TDP-43 yeast inh,Abeta rescue,FUS suppressor,aSyn yeast inh
CCN(c1ccccc1)S(=O)(=O)c1cc(C(=O)OC(C)C(=O)Nc2ccc3c(c2)OCCO3)ccc1C (configuration not stated),4%,-10%,x,18µM*,-2%
COc1cc2c(cc1OC)/C(=C/c1ccc(Br)cc1)C(=O)OC2,16µM*,13µM*,i,u,16%
CCOC(=O)c1ccc(Nc2nc3nonc3nc2Nc2cccc(C)c2C)cc1,x,3%,i,i,x
O=C(CCc1ccccc1)NNC(=O)c1cc(Cl)ccc1O,7%,-11%[1.82 µM],i,i,4%
O=C(Nc1ccc(Cl)cc1C(F)(F)F)c1cc(S(=O)(=O)NCc2ccccc2)ccc1F,x,u,i,i,x
N#CCCCSc1nnnn1-c1cccc(Cl)c1,4%,22µM*,i,i,3%
COc1ccc2c(c1)-c1nc(NC(=O)c3ccco3)sc1CC2,4%,u,i,x,-15%
O=C(N/N=C/C=C/c1ccccc1)NC1CCCCC1,2%,18µM*,u,i,u
O=C(COC(=O)c1ccc2ncsc2c1)NC(=O)C1CCCCC1,x,x,x,x,24%
C#CCOCCOCCOCCNc1nc(N2CCN(C(=O)CCCCCCCCCCNC(=O)[C@H]([C@@H](C)CC)n3cc(CCCCCN)nn3)CC2)nc(N2CCN(C(=O)CCCCCCCCCCNC(=O)[C@H](CO)n3cc(CCCCCN)nn3)CC2)n1,-7%,8%,i,14µM*,-41%
COc1ccc(-c2cn[nH]c2-c2ccc(OC)cc2O)cc1,13%,25µM*,u,i,22µM*
Cc1ccc(F)cc1C(=O)N1CCCC(c2cc(C(=O)NCc3ccccc3)no2)C1 (configuration not stated),x,0%,i,i,-2%
CCc1ccc(NCc2cc3cc4c(cc3n(CC(=O)Nc3cccc(OC)c3)c2=O)OCO4)cc1,x,15%,i,i,1%
Cc1cccc(Oc2cnn(C(C)(C)C)c(=O)c2Cl)c1,4%,10µM*,i,i,10%
COc1cc(NC(=O)c2cc(-c3ccccc3Cl)on2)cc(OC)c1OC,-1%,16µM*,i,i,-26%
CC(=O)c1cccc(Nc2nc(-c3cccc(C)c3)nc3ccccc23)c1,x,16µM*,i,u,x
N#Cc1c(N)[nH]c2ccc(Sc3ccccc3)cc12,x,22µM*,i,x,-29%
COc1cccc(CNC(=O)C(CC(C)C)NS(=O)(=O)c2ccc3c(c2)oc(=O)n3C)c1 (configuration not stated),x,-7%,i,i,x
CCn1c(=O)n2n(c1=O)[C@H]1C[N+](Cc3ccc4c(c3)OCO4)=C(N)NC1=C(C)C2,x,x,x,i,x
Cc1ccc(NC(=O)c2ccc3nc(Cc4ccccc4)oc3c2)cc1F,x,18%,i,i,x
O=C(C1CCC1)N1CCN(c2ccc(C(F)(F)F)cc2[N+](=O)[O-])CC1,-2%,9%,i,x,3%
Cc1ccc2c(c1)c(=O)c1ccccc1n2CCCC(=O)Nc1ccc(Cl)c(Cl)c1,x,7%,i,i,x
Cc1ccc(S(=O)(=O)NCCc2sc3nc(-c4ccccc4)nn3c2C)cc1C,x,13µM*,u,i,x
CCCCN1C(=O)C2(OCCCO2)c2cccc(C)c21,0%,20µM*,i,i,6%
O=C(c1ccc(F)cc1F)N1CCN(S(=O)(=O)c2ccc3c(c2)OCCO3)CC1,0%,13µM*,i,x,8%
SMILES,Mito fusion act,TDP-43 yeast inh,Abeta rescue,FUS suppressor,aSyn yeast inh
O=c1[nH]c2cc3c(cc2cc1C(c1nnnn1Cc1ccccc1)N1CCN2CCCC2C1)OCCO3 (configuration not stated),-3%,-21%,i,18µM*,3%
Fc1ccc(-c2nc(Nc3ccc(F)c(Cl)c3)nc3c2COc2ccccc2-3)cc1,x,16%,i,i,x
N#CCC[C@@H]1CC[C@]2(CCCN(C(=O)c3cccnc3)C2)O1,x,x,x,i,x
CCC(=O)C1=C(c2ccc(F)cc2)N(C(=O)CC)n2c(nnc2C2CCCCC2)S1,x,12%,i,i,x
N#CCCN1CCN(C(=S)c2ccc(-c3ccc(Cl)cc3)o2)CC1,-3%,13µM*,i,i,7%
Cn1cnc2c1c(=O)n(Cc1ccc(Cl)cc1Cl)c(=O)n2C,-7%,22µM*,i,i,14%
CC1CCN(c2oc(-c3ccco3)nc2S(=O)(=O)c2ccccc2)CC1,-1%,16µM*,i,i,-5%
CC(Oc1ccccc1)C(=O)Nc1nnc(S(=O)(=O)N(C)c2ccccc2)s1 (configuration not stated),13µM*,14%,i,i,5%
Cc1cccc(NC(=S)NNC(=O)c2ccco2)c1,-9%,-12%,i,i,-30%
O=C(CSc1nnc2ccc3ccccc3n12)Nc1ccccc1Cl,x,18µM*,i,i,x
COc1ccc(-c2nnc(SCC(=O)N3CCC(C)CC3)o2)cc1,x,u,i,i,x
CCOC(=O)N1CCN(S(=O)(=O)c2ccc(C(=O)NNc3nc4c(C)cc(C)cc4s3)cc2)CC1,5%,14%,i,u,11%
O=C(NC1CC(=O)N(c2ccc(Cl)cc2)C1)N1CCN(C(=O)c2ccco2)CC1 (configuration not stated),-8%,-1%,i,i,0%
Cc1cccc(Cn2c(Cc3ccccc3)nc3ccccc32)c1,u,u,i,i,-2%
Cc1ccc(NC(=O)CN(C)C(=O)c2cccc(S(=O)(=O)N3CCc4ccccc4C3)c2)cc1,x,9%,i,i,-3%
COCCCN1C(=O)c2ccc(C(=O)OCC(=O)NCc3cccc(OC)c3)cc2C1=O,3%,19%,i,x,1%
COc1ccc(C2C(C#N)=C(N)N(c3cccnc3)C3=C2C(=O)CCC3)cc1Cn1cc([N+](=O)[O-])cn1 (configuration not stated),3%,-3%,i,u,0%
COc1ccc(CN(C)CC(=O)Nc2cc3oc4ccccc4c3cc2OC)c(OC)c1,u,-26%,i,x,-3%
COc1cccc(Cn2c(=O)n(CC3CCC(C(=O)N4CCOCC4)CC3)c(=O)c3sccc32)c1 (configuration not stated),x,-6%,i,u,x
